Screens: PubChem BioAssay, National Center for Advancing Translational Sciences (NCATS)
FMDV inh = High Throughput Screening for Foot and Mouth Disease Virus Antivirals. FMDV antiviral cell-based qHTS. actives 1.2% (n = 410,000). Potency, µM (series often up to 57.9 µM), without a hit: top-dose activity change, negative = inhibition, usual class: inhibitors; calls by dose curve; tested in HEK293T cells; note: read-out not given here; potency is the fitted concentration of half-maximal effect; % is set by controls: 0 for no effect and ±100 for the full control effect; nearly all actives have a fitted effect of over 45% in size
Sm TGR inh = qHTS Assay for the Inhibitors of Schistosoma Mansoni Peroxiredoxins | purified TGR, DTNB reduction, TNB absorbance 405 nm | AID 485364, 2010 | actives 3% (n = 360,000) | Schistosoma mansoni thioredoxin glutathione reductase (TGR), Q962Y6 | Potency, µM (titrated, usually from 114 µM), for inactives: at the top dose activity change, negative = inhibition, actives largely listed as inhibitors; active = well fitted inhibition curve with a large enough effect; inconclusive = small, poorly fitted or top-dose-only effect; inactive = no such curve, though single readings can be large or run the other way; note: potency is the fitted concentration of half-maximal effect; % is set by controls: 0 for no effect and ±100 for the full control effect; nearly all actives have a fitted effect of over 60% in size
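Kinetic colorimetric format: TGR-catalysed, NADPH-driven DTNB reduction monitored via TNB absorbance. Enzyme dispensed at 20 nM; compound exposure 15 min at room temperature before reaction start.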
Shiga inhibitor = A qHTS for Small Molecule Inhibitors of Shiga Toxin; Vero cells, Shiga toxin protein synthesis inhibition reporter; inhibition, % at 38.7 µM; actives 9.2% (n = 290,000); AID 2315, 2010; in the data active = inhibition mostly above about 28%, no sharp cut-off; inactive = mostly below about 43%; note: 0% is about no effect
Cycloheximide cs = Cycloheximide Counterscreen for Small Molecule Inhibitors of Shiga Toxin. cell reporter, cycloheximide protein synthesis inhibition counterscreen. max response, %. actives 12% (n = 300,000); in the data active = max response mostly above about 13%, no sharp cut-off; inactive = mostly below about 14%; note: read at 38.3 µM for the half of the compounds with a filed dose; 0% is about no effect
The depositor's hits bear a star; ? = inconclusive; / = no result shown. Most compounds without a hit are left out; they make up all but 12% or so of the library.

SMILES	FMDV inh	Sm TGR inh	Shiga inhibitor	Cycloheximide cs
CN(C)c1ccc(/C=N/NC(=O)CNC(=O)c2ccncc2)cc1	-1.0%	4.5%	-6.9	-2.4
CSc1ccccc1NC(=O)c1cnccn1	19.3%	-5.2%	21.5	21.0*
CCOC(=O)c1ccc(NC(=O)N2CCCCCC2)cc1	16.0%	1.9%	123.2*	75.6*
CCOc1ccc(NC(=S)Nc2cccc3cnccc23)cc1	-11.9%	-24.4%	10.6	13.7*
CCOC(=O)/C(=N\Nc1ccccc1Cl)N1CCN(Cc2ccccc2)CC1	?	-2.5%	-13.1	20.5*
COC(=O)[C@H](Cc1ccccc1)NC(=O)N(C)Cc1ccccc1	15.0%	1.9%	26.7	17.9*
CCOc1cccc(C2/C(=C(/O)c3ccc4c(c3)CC(C)O4)C(=O)C(=O)N2CCN2CCOCC2)c1 (stereo not drawn)	-9.1%	-13.8%	-6.8	-1.9
COc1cccc(-c2ccc3ncnc(NCc4cnc(C)cn4)c3c2)c1	-23.0%	/	/	/
CCCc1nnc(NC(=O)c2cccc(OC)c2)s1	22.4%	-5.8%	73.5*	61.8*
COc1ccc(-n2nc(C(=O)Nc3nc4ccc(OC)cc4s3)c3ccccc3c2=O)cc1	-9.0%	4.6%	-14.2	-10.0
Cc1cccc2c1NC(=O)/C2=C\C(=O)c1cccs1	?	-1.4%	-7.1	15.2*
CC(=O)c1ccc(NC(=O)CCCC(=O)c2ccccc2)cc1	-5.1%	5.5%	-16.0	-4.0
CC1CCN(C(=O)c2cc(-c3ccco3)on2)CC1	14.5%	-8.0%	66.3*	27.4*
C=CCN(C(=O)CCS(=O)(=O)c1cccc2nsnc12)c1ccccc1	57.1%	25.1µM*	10.5	-5.4
Cc1nc2ccccn2c1C(=O)/C=C/c1ccc(F)cc1	-20.6%	5.2%	94.8*	54.5*
CC(O)CCC(=O)NNC1CC(=O)N(c2ccccc2)C1=O (stereo not drawn)	-6.7%	-6.3%	-9.6	11.5
O=C(NNC(=O)c1ccc(-c2ccccc2)cc1)c1ccccc1	30.8%	0.6%	67.0*	20.4*
COc1cccc(C(=O)NCC2Cc3cccc(-c4ncccn4)c3O2)c1OC (stereo not drawn)	-11.1%	/	/	/
CC(C)(C)c1cnnn1-c1ccc(C(=O)CCl)cc1	3.3%	8.91µM*	-7.6	-1.6
CCOC(=O)N1CCN(S(=O)(=O)c2ccc(C(=O)N(CCCN(C)C)c3nc4c(F)cc(F)cc4s3)cc2)CC1	-19.6%	0.0%	/	/
COC(=O)c1c(OCc2ccccn2)cc(=O)n2c1CCN(Cc1ccc3nsnc3c1)CC2	-4.9%	/	/	/
Cc1c(C(=O)NCc2cccs2)oc2ccccc12	22.5%	3.4%	30.1*	18.7*
CCOc1ccc(/C=N/Nc2ccccc2)cc1	54.9%	25.1µM*	46.8*	27.5*
O=C(Cc1ccccc1)Nc1ccccc1C(=O)Nc1ccc(C(=O)O)cc1	5.9%	5.7%	7.7	3.5
O=C(O)Cc1ccc(NC(=O)c2ccc3c(c2)C(=O)N(CC2CCCO2)C3=O)cc1 (stereo not drawn)	-17.9%	-112.5%	-8.5	6.5
SMILES	FMDV inh	Sm TGR inh	Shiga inhibitor	Cycloheximide cs
O=C(Nc1cccc(-c2nc3ccccc3[nH]2)c1)c1cccc(NC(=O)c2ccco2)c1	31.6µM*	-15.9%	-18.8	-6.8
O=C1CCCCC1Sc1nnc(-c2ccc3c(c2)OCO3)o1 (stereo not drawn)	3.98µM*	-11.2%	-27.6	-11.6
COc1ccc(NC(=O)CSc2nc3nc(C)c(Cc4ccccc4Cl)c(C)n3n2)cc1OC	-13.5%	-0.8%	/	/
N#C/C(=C\c1ccc(O)cc1)C(=O)NCc1ccccc1	14.6%	-1.0%	-4.8	1.8
CCOC(=O)c1c(NC(=O)c2ccc(S(=O)(=O)N(CC(C)C)CC(C)C)cc2)sc2c1CCN(CC)C2	-17.2%	0.8%	/	/
Cc1ccc(-c2cc(-c3ccc4c(c3)NC(=O)CO4)nc3c2COc2ccccc2-3)cc1	-16.7%	0.1%	/	/
Cc1ccccc1C(=O)c1cccn1CC(=O)NCC(C)c1ccccc1 (stereo not drawn)	-8.0%	-9.0%	-3.8	-4.5
Cc1ccc(C)c(NC(=O)Cn2c(=O)n(CCC(C)C)c(=O)c3cccnc32)c1	10.0%	-2.2%	/	/
O=C(COc1ccccc1)Nc1cc(Cl)ccc1Cl	48.9%	12.6%	37.1*	17.5*
Cc1cc(=O)oc2cc(OCC(=O)NCCCN3CCCC3=O)c(Cl)cc12	-19.1%	79.4µM*	-2.6	-4.6
CC(=O)N1CCc2cc(Br)cc(S(=O)(=O)NCCc3ccc(Cl)cc3)c21	12.1%	1.6%	/	/
Cc1[nH]c2ccccc2c1C(=O)CSc1nncn1C	7.5%	-13.7%	-2.2	-1.1
O=C(Cn1ncn2c(cc3sccc32)c1=O)NCCc1ccccc1	-6.5%	0.7%	/	/
O=C(CSc1ccc(Br)cc1)N1CCN(C(=O)c2ccco2)CC1	-11.9%	-5.9%	-4.8	-1.7
O=C(Nc1ccc(N2CCOCC2)nc1)c1ccccc1Cl	64.4%	-1.7%	27.7	28.8*
Cc1ccc(C(=O)CC(c2cccs2)S(=O)(=O)c2ccc(C)cc2)cc1 (stereo not drawn)	6.7%	-0.2%	37.5	22.8*
CCOC(=O)c1ccc(NC(=O)CN2C(=O)c3cccnc3Sc3ccccc32)cc1	9.8%	8.7%	/	/
CC(=O)Nc1ccc(S(=O)(=O)N(Cc2ccco2)CC2CCCO2)cc1 (stereo not drawn)	-2.5%	25.1µM*	12.6	-2.6
O=C(CSc1nc2ccccc2nc1Cc1ccccc1)N1CCc2ccccc21	-0.7%	-0.6%	/	/
O=C(COC(=O)c1c[nH]c2ccccc12)Nc1ccc(F)cc1	-12.0%	2.1%	/	/
CCCS(=O)(=O)c1cnc(C2COc3ccccc3O2)nc1N (stereo not drawn)	35.5µM*	-0.7%	-3.4	-1.7
CCN(CC)CCOC(=O)c1ccc(NC(=O)c2cc3c(=O)n(CC)c4ccccc4c3s2)cc1	5.2%	-8.6%	/	/
CCCCOc1ccc(CSCCN)cc1Cl	42.9%	-0.7%	73.2*	22.8*
COc1ccc(C(=O)NC2CCN(CC(=O)Nc3c(C)cccc3C)CC2)cc1OC	-8.0%	100µM*	/	-1.7
CC(/C=N/NC(=O)Cn1cnc2c1c(=O)n(C)c(=O)n2C)=C\c1ccco1	-10.9%	25.1µM*	-4.6	-0.8
SMILES	FMDV inh	Sm TGR inh	Shiga inhibitor	Cycloheximide cs
COc1cc(C(=S)N2CCOCC2)ccc1OS(=O)(=O)c1ccc(NC(C)=O)cc1	12.6µM*	-4.6%	15.8	-1.8
COc1ccc(NC(=O)/C(C#N)=C/c2cc(C)n(-c3ccc(N4CCOCC4)c([N+](=O)[O-])c3)c2C)cc1	3.98µM*	4.2%	-19.9	-2.6
Nn1cnc2scc(-c3ccco3)c2c1=O	1.9%	35.5µM*	-5.9	-3.0
Cc1ccsc1C1NC(=O)c2c(sc3c2CCN(C)C3)N1 (stereo not drawn)	23.2%	-17.6%	-4.4	1.1
Cc1cccc(-n2c3nc(=O)[nH]c(=O)c-3cc3ccc(Cl)cc32)c1C	?	-3.7%	/	/
COc1cccc(N2CC(NC(=O)c3ccc(S(=O)(=O)N4CCCCC4)cc3)CC2=O)c1 (stereo not drawn)	-27.4%	14.8%	/	/
COc1cc(C(=O)N2CC(=O)Nc3ccc(C)cc3C2c2ccc(F)cc2)cc(OC)c1OC (stereo not drawn)	-20.3%	4.0%	/	/
O=C(c1cccc(F)c1)N1CCc2ccccc2C1	58.9%	0.6%	55.5*	40.1*
O=C(/C=C/c1ccc([N+](=O)[O-])cc1)N1CCN(c2ccccc2F)CC1	34.6%	-3.8%	46.0*	14.9*
CS(=O)(=O)c1cnc(-c2ccccc2)nc1Oc1ccc(Cl)cc1	-1.2%	-4.8%	-1.0	7.4
O=C1NCCCCC1NC1CC(=O)N(c2ccccc2)C1=O (stereo not drawn)	-11.2%	-29.8%	-2.5	-2.0
